From PubChem BioAssay (Tox21) come the findings set out here.

Several values for one entry are separate records, joined by “and”; a condition that tells them apart may be missing. Equal entries are not always repeated. Inconclusive results are not listed. Activity calls are given as the source filed them. Unless noted, calls come from the whole dose curve; as a rule, active = well fitted curve in the direction sought with a large enough effect in the repeat runs; inconclusive = weak or mixed curves; inactive = no such curve, though single readings can be large; an effect the other way counts as inactive or inconclusive.

Assay [1] in a line: qHTS assay to identify small molecule antagonists of the thyroid receptor (TR) signaling pathway - cell viability counter screen (AID 743064). Note: nearly all actives have a fitted effect of over 50% in size. Note: potency is the fitted concentration of half-maximal effect. In outline: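 Viability of T3-stimulated (1 nM final) GH3.TRE-Luc cells is measured by CellTiter-Fluor fluorescence after 23.5 h compound exposure at 37 °C plus 30 min reagent incubation.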
A short description of assay [2]: qHTS assay to identify small molecule antagonists of the thyroid receptor (TR) signaling pathway (AID 743065). Note: nearly all actives have a fitted effect of over 55% in size. Note: potency is the fitted concentration of half-maximal effect. In outline:
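GH3.TRE-Luc rat pituitary cells carrying two TR response elements driving luciferase were plated for 4 h, given compound plus 1 nM T3 (final), and incubated 23.5 h at 37 C. ONE-Glo luminescence measured reporter inhibition; CellTiter-Fluor fluorescence tracked cytotoxicity.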
In general terms: qHTS replaces the single test concentration by a dilution series.

The test system of assay [3] is thyroid hormone receptor (rat, GH3 cells). In words: qHTS assay to identify small molecule agonists of the thyroid receptor (TR) signaling pathway (AID 743066; calls by dose curve).
The target of assay [4] is Estrogen receptor (Homo sapiens) (UniProt P03372). Description: qHTS assay to identify small molecule antagonists of the estrogen receptor alpha (ER-alpha) signaling pathway (AID 743069; active = well fitted curve in the direction sought with a large enough effect in the signal ratio in the repeat runs, not every such curve was filed as active; the % refers to the signal ratio). In outline:
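HEK293 cells stably carrying an ER-alpha-UAS-bla beta-lactamase reporter were pre-cultured overnight in 2% charcoal-stripped FBS medium. Test compounds in DMSO were added together with 17beta-estradiol for 18 hr at 37C. Read-out was fluorescence after 2 hr with LiveBLAzer B/G FRET substrate at room temperature.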

Assay [5] in a line: qHTS assay to identify small molecule antagonists of the estrogen receptor alpha (ER-alpha) signaling pathway - cell viability counter screen (AID 743074; calls by dose curve; note: nearly all actives have a fitted effect of over 45% in size).
In assay [6] the target is Estrogen receptor (Homo sapiens) (UniProt P03372). In words: qHTS assay to identify small molecule agonists of the estrogen receptor alpha (ER-alpha) signaling pathway using the BG1 cell line (AID 743079). Note: nearly all actives have a fitted effect of over 20% in size. Note: potency is the fitted concentration of half-maximal effect.
Sequence of Estrogen receptor (Homo sapiens) (P03372 whole entry, looked up): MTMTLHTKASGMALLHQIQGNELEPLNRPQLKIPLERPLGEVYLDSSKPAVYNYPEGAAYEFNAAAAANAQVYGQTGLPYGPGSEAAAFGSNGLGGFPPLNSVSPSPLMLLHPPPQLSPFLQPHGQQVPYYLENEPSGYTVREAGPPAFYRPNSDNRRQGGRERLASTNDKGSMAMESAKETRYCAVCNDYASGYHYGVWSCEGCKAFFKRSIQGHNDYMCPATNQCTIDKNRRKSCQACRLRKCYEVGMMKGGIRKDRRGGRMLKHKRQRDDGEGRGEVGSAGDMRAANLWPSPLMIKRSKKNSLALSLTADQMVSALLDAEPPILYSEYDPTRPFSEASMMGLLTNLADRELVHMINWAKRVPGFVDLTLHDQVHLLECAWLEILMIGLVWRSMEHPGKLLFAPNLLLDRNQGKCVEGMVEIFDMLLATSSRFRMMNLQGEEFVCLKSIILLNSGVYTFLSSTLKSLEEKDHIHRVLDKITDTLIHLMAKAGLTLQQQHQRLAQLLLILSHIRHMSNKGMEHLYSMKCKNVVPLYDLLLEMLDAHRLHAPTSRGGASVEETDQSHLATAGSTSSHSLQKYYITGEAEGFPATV
Assay [7] in a line: qHTS assay to identify small molecule antagonists of the estrogen receptor alpha (ER-alpha) signaling pathway using the BG1 cell line - cell viability counter screen (AID 743081).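 Note: compound given together with 17beta-estradiol as the ER stimulus; series mostly up to about 70 µM; nearly all actives have a fitted effect of over 45% in size.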
Assay [8] deals with Estrogen receptor (Homo sapiens) (UniProt P03372). In words: qHTS assay to identify small molecule agonists of the estrogen receptor alpha (ER-alpha) signaling pathway (AID 743075; calls by dose curve).
The next assay deals with Aromatase (Homo sapiens) (UniProt P11511). Description: qHTS assay to identify aromatase inhibitors (AID 743083). Note: series mostly up to about 70 µM; nearly all actives have a fitted effect of over 55% in size.
Sequence of Aromatase (Homo sapiens) (P11511 whole entry, looked up): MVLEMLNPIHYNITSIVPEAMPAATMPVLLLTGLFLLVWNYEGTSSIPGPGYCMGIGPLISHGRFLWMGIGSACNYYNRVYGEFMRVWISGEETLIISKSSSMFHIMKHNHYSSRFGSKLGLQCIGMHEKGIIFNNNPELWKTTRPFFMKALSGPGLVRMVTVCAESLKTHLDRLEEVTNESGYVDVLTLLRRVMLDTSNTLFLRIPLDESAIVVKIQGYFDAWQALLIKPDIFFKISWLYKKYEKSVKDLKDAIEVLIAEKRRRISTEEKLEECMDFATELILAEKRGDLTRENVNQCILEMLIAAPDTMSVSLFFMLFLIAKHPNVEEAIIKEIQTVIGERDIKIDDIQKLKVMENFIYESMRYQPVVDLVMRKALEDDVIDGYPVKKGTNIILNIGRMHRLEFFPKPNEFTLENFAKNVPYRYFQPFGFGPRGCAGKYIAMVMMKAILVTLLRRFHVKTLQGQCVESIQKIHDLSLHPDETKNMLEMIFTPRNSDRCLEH
Assay [9] can be described thus: qHTS assay to identify small molecule antagonists of the estrogen receptor alpha (ER-alpha) signaling pathway using the BG1 cell line (AID 743080; calls by dose curve; note: series mostly up to about 70 µM; nearly all actives have a fitted effect of over 25% in size). In a few lines:
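Antagonist mode: compounds in DMSO were pinned onto BG1-Luc-4E2 cells alongside 17beta-estradiol agonist, incubated 21.5 h, and ERE-driven luciferase measured with ONE-Glo. Cytotoxicity was multiplexed using CellTiter-Fluor fluorescence.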

As for `O=c1cc(-c2ccccc2)oc2ccccc12`, the Potency result in assay [1], in [2] and in assay [7] was “inactive” throughout. The molecule was classed as inactive in [3], in assay [4] and in assay [5]. Further, the Potency in [6] was 2.43 µM (active) and 3.95 µM (active).
As to `Cc1nc2c([nH]1)c(=O)n(C)c(=O)n2Cc1ccco1`, the Potency result (in [1]; in assay [2]; in assay [8]; in assay [6]; in assay [7]; in the assay with Aromatase (Homo sapiens)) was “inactive” in each case. The outcome in assay [3], in [4] and in assay [5] was inactive.
Regarding `CC(=O)c1ccccc1O`, the Potency result (in assay [1]; in [2]; in [8]; in assay [6]; in [7]; with Aromatase (Homo sapiens)) was “inactive” in each case. Further, the result in [3], in assay [4] and in assay [9] was inactive.
Regarding `O=C[C@H](O)[C@@H](O)[C@H](O)[C@H](O)CO`, the Potency result (in assay [1]; in assay [2]; in [8]; in assay [6]; in assay [7]; with Aromatase (Homo sapiens)) was “inactive” throughout. Also, the molecule was called inactive in assay [3], in assay [4], in [5] and in assay [9].
Consider `C=CCOCC(CC)(CO)COCC=C`, for which the Potency result in assay [1], in assay [2] and in assay [7] was “inactive” each time. The outcome in assay [3] was inactive.
In the case of `COC(=O)[C@@H](N)Cc1ccc(O)c(O)c1`, the Potency in assay [1] is 21.1 µM (active); in [2], 23.7 µM (active). The molecule was classed as inactive in assay [3] and in assay [5]. In addition, the Potency entry in the assay with Aromatase (Homo sapiens) was “inactive”.
For `N=C(N)c1ccccc1`, the Potency entry (in [1]; in assay [2]; in [7]; with Aromatase (Homo sapiens)) was “inactive” each time. Further, the molecule was called inactive in assay [3] and in assay [5].
For `O=C1CCCC(=O)C1`, the Potency result (in assay [1]; in [2]; in assay [7]; with Aromatase (Homo sapiens)) was “inactive” in each case. The outcome in assay [3] and in assay [5] was inactive.
On to `NC(=O)c1ccc([N+](=O)[O-])cc1`, for which the Potency result (in assay [1]; in assay [2]; in [7]; with Aromatase (Homo sapiens)) was “inactive” throughout. Further, the call in assay [3] and in [5] was inactive.
For `CCCCCCCCCCCCN(CCCCCCCCCCCC)CCCCCCCCCCCC`, the Potency entry (in assay [1]; in [2]; in assay [7]; with Aromatase (Homo sapiens)) was “inactive” throughout. Moreover, the molecule was called inactive in assay [3] and in [5].
Consider `Brc1c(NC2=NCCN2)ccc2nccnc12`, for which the Potency result (in assay [1]; in [2]; in assay [7]; with Aromatase (Homo sapiens)) was “inactive” each time. For the same molecule, the molecule was called inactive in [3] and in assay [5].
Regarding `Cn1c(N)c(N=O)c(=O)n(C)c1=O`, the Potency result (in [1]; in assay [2]; in assay [7]; in the assay with Aromatase (Homo sapiens)) was “inactive” in each case. Further, the outcome in assay [3] and in [5] was inactive.
Turning to `CCCCCCCCS(=O)(=O)Cl`, the Potency result (in [1]; in assay [2]; in assay [7]; with Aromatase (Homo sapiens)) was “inactive” in each case. In addition, the call in assay [3] and in assay [5] was inactive.
`NS(=O)(=O)c1ccccc1Cl`: the Potency entry (in assay [1]; in assay [2]; in assay [7]; with Aromatase (Homo sapiens)) was “inactive” throughout. For the same molecule, the call in assay [3] and in assay [5] was inactive.
Take `CCCC(=O)O[C@]1(C(=O)CO)CC[C@H]2[C@@H]3CCC4=CC(=O)CC[C@]4(C)[C@H]3[C@@H](O)C[C@@]21C`: the Potency entry (in assay [1]; in [2]; in [7]; with Aromatase (Homo sapiens)) was “inactive” each time. For the same molecule, the molecule was classed as inactive in [3] and in assay [5].
Consider `CN1CC(=O)NC1=N`, for which the Potency result (in assay [1]; in [2]; in assay [7]; in the assay with Aromatase (Homo sapiens)) was “inactive” each time. Besides, the call in assay [3] and in [5] was inactive.
With `O=C1CCCN1C1CCCCC1`, the Potency entry (in assay [1]; in assay [8]; in assay [6]; in assay [7]; with Aromatase (Homo sapiens)) was “inactive” each time. The call in [3], in assay [4], in [5] and in [9] was inactive.
`COC(=O)CC(C)=O`: the Potency entry (in [1]; in assay [2]; in assay [7]; with Aromatase (Homo sapiens)) was “inactive” each time. The result in assay [3] and in assay [5] was inactive.
Take `CCCN1CCCC[C@H]1C(=O)Nc1c(C)cccc1C`: the Potency result (in assay [1]; in [2]; in assay [7]; in the assay with Aromatase (Homo sapiens)) was “inactive” throughout. Moreover, the molecule was called inactive in assay [3] and in assay [5].
Turning to `C[N+](C)(C)CCCCCC[N+](C)(C)C`, the Potency result (in assay [1]; in assay [2]; in the assay with Aromatase (Homo sapiens)) was “inactive” each time. Besides, the molecule was called inactive in assay [3] and in [5].
As for `COc1cc(C(=O)N2CCCCCCC2)cc(OC)c1OC`, the Potency result (in [1]; in assay [8]; in assay [6]; in assay [7]; with Aromatase (Homo sapiens)) was “inactive” each time. Moreover, the call in assay [3], in assay [4], in assay [5] and in assay [9] was inactive.
On to `O=C(O)CCCc1ccccc1`, for which the Potency result (in [1]; in assay [2]; in assay [7]; in the assay with Aromatase (Homo sapiens)) was “inactive” each time. Besides, the result in assay [3] and in [5] was inactive.
For `O=C(O)CN(CCOCCOCCN(CC(=O)O)CC(=O)O)CC(=O)O`, the Potency entry (in assay [1]; in assay [2]; in assay [7]; with Aromatase (Homo sapiens)) was “inactive” throughout. Moreover, the outcome in [3] and in assay [5] was inactive.
As for `CCOC(=O)c1c(C)n(C)c2ccc(O)cc12`, the Potency entry (in assay [1]; in assay [2]; in assay [7]; with Aromatase (Homo sapiens)) was “inactive” in each case. The outcome in assay [3] and in assay [5] was inactive.
As to `COC(=O)c1ccc(C)cc1C1=NC(C)(C(C)C)C(=O)N1` (stereo not given), the Potency entry (in [1]; in [2]; in [7]; in the assay with Aromatase (Homo sapiens)) was “inactive” each time. Moreover, the molecule was classed as inactive in assay [3] and in assay [5].
Consider `C[N+](C)(C)CC(O)CC(=O)[O-]` (stereo not given), for which the Potency result (in assay [1]; in assay [2]; in assay [7]; with Aromatase (Homo sapiens)) was “inactive” each time. Further, the call in assay [3] and in [5] was inactive.
As to `O=c1[nH]c(=O)n([C@H]2C[C@H](O)[C@@H](CO)O2)cc1I`, the Potency entry (in [1]; in assay [2]; in assay [7]; with Aromatase (Homo sapiens)) was “inactive” in each case. Also, the molecule was classed as inactive in assay [3] and in assay [5].
With `CN1CCN(c2cc3c(cc2F)c(=O)c(C(=O)O)cn3-c2ccc(F)cc2)CC1`, the Potency entry (in [1]; in [2]; in assay [7]; with Aromatase (Homo sapiens)) was “inactive” each time. Also, the call in assay [3] and in assay [5] was inactive.
Take `C1OCOCO1`: the Potency result (in [1]; in [2]; in assay [7]; with Aromatase (Homo sapiens)) was “inactive” in each case. The molecule was classed as inactive in assay [3] and in assay [5].
Turning to `CN(C(=O)c1c(O)c2ccccc2n(C)c1=O)c1ccccc1`, the Potency result (in assay [1]; in [2]; in [7]; with Aromatase (Homo sapiens)) was “inactive” in each case. In addition, the result in assay [3] and in assay [5] was inactive.
`C[C@H]1C[C@@H](O)CC(C)(C)C1`: the Potency result (in assay [1]; in assay [2]; in assay [7]; with Aromatase (Homo sapiens)) was “inactive” in each case. For the same molecule, the outcome in assay [3] and in assay [5] was inactive.
In the case of `CC(=O)N(CC(O)CO)c1c(I)c(C(=O)NCCO)c(I)c(C(=O)NCC(O)CO)c1I` (stereo not given), the Potency entry (in assay [1]; in [2]; in assay [7]; with Aromatase (Homo sapiens)) was “inactive” each time. Further, the outcome in assay [3] was inactive.
On to `OC[C@]1(O)OC[C@@H](O)[C@H](O)[C@@H]1O`, for which the Potency result (in assay [1]; in [2]; in [7]; with Aromatase (Homo sapiens)) was “inactive” throughout. The call in [3] and in assay [5] was inactive.
On to `COC(C)(C)CCCC(C)CC=O` (stereo not given), for which the Potency entry (in assay [1]; in assay [2]; in assay [7]; with Aromatase (Homo sapiens)) was “inactive” throughout. Also, the call in [3] and in assay [5] was inactive.
Turning to `Cc1[nH]c(=O)c(C#N)cc1-c1ccc2nccn2c1`, the Potency result in assay [1], in assay [2] and in [7] was “inactive” each time. Besides, the molecule was called inactive in [3] and in assay [5].
Regarding `CC(C)=CCCC(C)CC(=O)O` (stereo not given), the Potency entry (in assay [1]; in assay [2]; in [7]; with Aromatase (Homo sapiens)) was “inactive” throughout. Also, the result in [3] and in assay [5] was inactive.
Turning to `CCOc1ccc(C(=O)OCCN(CC)CC)cc1`, the Potency result (in assay [1]; in [2]; in [7]; with Aromatase (Homo sapiens)) was “inactive” throughout. For the same molecule, the molecule was called inactive in assay [3] and in assay [5].
With `CO[C@]12C[C@@H](COC(=O)c3cncc(Br)c3)CN(C)[C@@H]1Cc1cn(C)c3cccc2c13`, the Potency in assay [1] and in assay [2] was 21.1 µM (active) each time. Further, the molecule was called inactive in assay [3] and in assay [5]. For the same molecule, the Potency entry (in assay [7]; with Aromatase (Homo sapiens)) was “inactive” throughout.
Consider `CCCN(CCC)CCc1cccc2c1CC(=O)N2`, for which the Potency entry (in [1]; in assay [2]; in [7]; with Aromatase (Homo sapiens)) was “inactive” throughout. For the same molecule, the molecule was classed as inactive in [3] and in assay [5].
